# Test results taken from PubChem BioAssay (Tox21).
# “And” between values parts separate entries of the source, which are not always exact repeats. Equal entries are not always repeated. Records with an inconclusive call do not appear. The source made the active and inactive calls. Calls follow the shape of the full dose curve.
# Experiment: qHTS assay for small molecule agonists of the p53 signaling pathway (AID 651631); also: nearly all actives have a fitted effect of over 15% in size
# Conditions: HCT-116 p53RE-bla reporter, beta-lactamase FRET ratio, 16 h; series mostly up to 73.3 µM
# Description: U.S. Tox21 Program National Center for Advancing Translational Sciences [NCATS] NIH Chemical Genomics Center [NCGC] U.S. Environmental Protection Agency [EPA] National Institutes of Environmental Health Sciences [NIEHS] National Toxicology Program [NTP] U.S. Food and Drug Administration [FDA] Tox21 Assay Overview: p53, a tumor suppressor protein, is activated following cellular insult, including DNA damage and other cellular stresses. The activation of p53 regulates cell fate by inducing DNA repair, cell cycle arrest, apoptosis, or cellular senescence. The activation of p53, therefore, is a good indicator of DNA damage and other cellular stresses. The CellSensor p53RE-bla HCT-116 cell line (Invitrogen) contains a stably integrated beta-lactamase reporter gene under control of the p53 response elements. The activation of the reporter gene under culture conditions can be detected by fluorescence intensity. This cell line was used to screen the Tox21 compound library in a 1536-well plate format and to identify agonists that activate the p53 signaling pathway.
# Tox21 Assay Protocol Summary: The p53RE-bla cells were dispensed at 4,000 cells/5 ul/well in 1536-well black wall/clear bottom plates using a Multidrop dispenser. After the assay plates were incubated at a 37 C/5% CO2 incubator for 5 hours, 23 nL of compounds dissolved in DMSO, positive controls or DMSO only was transferred to the assay plate by a pin tool. The plates were incubated at 37 C for 16 hours. After 1 uL of LiveBLAzerTM B/G FRET substrate was added using a Flying Reagent Dispenser, the plates were incubated at room temperature for 2 hours, and fluorescence intensity was measured by an Envision plate reader.
# Potency is read from the fitted curve at half-maximal effect.
row,Compound,Potency
1,Cc1[nH]cnc1C[C@H]1CCc2c(C)c3ccccc3n2C1=O,inactive
2,O=c1cc(-c2ccc(O)cc2)oc2cc(O)cc(O)c12,15.6 µM (active) and 43.3 µM (active)
3,Cc1cc2c(cc1C(F)(F)F)N(C(=O)Nc1ccc(Oc3cccnc3C)nc1)CC2,inactive
4,C/C=C(\C)C(=O)OCc1ccccc1,inactive
5,COc1ccc(C(=O)/C(Br)=C\C(=O)O)cc1,10.6 µM (active) and 21.7 µM (active)
6,CC(C)=CCOc1ccc(/C=C/C(=O)c2ccc(OCC=C(C)C)cc2OCC(=O)O)cc1,13.3 µM (active)
7,O=C(NOCC1CC1)c1ccc(F)c(F)c1Nc1ccc(I)cc1Cl,11.9 µM (active)
8,CO[Si](CCCNc1ccccc1)(OC)OC,inactive
9,CC(=O)N1CCN(c2ccc(OC[C@H]3CO[C@](Cn4ccnc4)(c4ccc(Cl)cc4Cl)O3)cc2)CC1,inactive
10,COc1cc(/C=C/C(=O)O[C@H]2CC[C@]34C[C@]35CC[C@]3(C)[C@@H]([C@H](C)CCC=C(C)C)CC[C@@]3(C)[C@@H]5CC[C@H]4C2(C)C)ccc1O,7.5 µM (active)
11,CC[C@@]1(O)C(=O)OCc2c1cc1n(c2=O)Cc2cc3c(CN(C)C)c(O)ccc3nc2-1,0.237 µM (active)
12,CC[C@H](c1ccc(O)cc1)[C@@H](CC)c1ccc(O)cc1,5.07 µM (active) and 13.7 µM (active)
13,CCCCN1C(=O)[C@@H]([C@H](O)C2CCCCC2)NC(=O)C12CCN(Cc1ccc(Oc3ccc(C(=O)O)cc3)cc1)CC2,54.5 µM (active)
14,O=[N+]([O-])c1ccccc1Nc1ccccc1,inactive
15,O=C(OC[C@H]1O[C@@H](OC(=O)c2cc(O)c(O)c(OC(=O)c3cc(O)c(O)c(O)c3)c2)[C@H](OC(=O)c2cc(O)c(O)c(OC(=O)c3cc(O)c(O)c(O)c3)c2)[C@@H](OC(=O)c2cc(O)c(O)c(OC(=O)c3cc(O)c(O)c(O)c3)c2)[C@@H]1OC(=O)c1cc(O)c(O)c(OC(=O)c2cc(O)c(O)c(O)c2)c1)c1cc(O)c(O)c(OC(=O)c2cc(O)c(O)c(O)c2)c1,2.66 µM (active) and 10.4 µM (active)
16,O=C1C=CC(=O)N1c1ccc(Cc2ccc(N3C(=O)C=CC3=O)cc2)cc1,13.7 µM (active)
17,CSc1cnc(C)cn1,inactive
18,CCCC1O[C@@H]2C[C@H]3[C@@H]4CCC5=CC(=O)C=C[C@]5(C)[C@H]4[C@@H](O)C[C@]3(C)[C@]2(C(=O)CO)O1 (stereo not given in full),inactive
19,Cc1cc(C2CCCCC2)n(O)c(=O)c1,8.04 µM (active)
20,O=C(O)c1c(Cl)cccc1Cl,inactive

row,Compound,Potency
1,CCCC/C=C/CCCCO,inactive
2,CCN(C(=O)c1cc(C)cc(OC[C@H](C)Nc2ccncc2)c1)C(C)C,inactive
3,N=C1C=CC(=C(c2ccc(N)cc2)c2ccc(N)cc2)C=C1,68.6 µM (active)
4,CC(C)(C)C(=O)OCOC(=O)[C@@H]1N2C(=O)[C@@H](NC(=O)[C@H](N)c3ccccc3)[C@H]2SC1(C)C,inactive
5,CC(C)(C)c1ccc(C(=O)O)cc1,inactive
6,Cc1cc(=O)oc2cc(N(C)C)ccc12,48.6 µM (active)
7,O=C(O)c1cc(O)c2c(c1)C(=O)c1cccc(O)c1C2=O,19.9 µM (active)
8,C=C(C)C(=O)OCC(O)COc1ccc(C(C)(C)c2ccc(OCC(O)COC(=O)C(=C)C)cc2)cc1 (stereo not given),68.6 µM (active)
9,CCN(CC)CCCC(C)Nc1c2ccc(Cl)cc2nc2ccc(OC)cc12 (stereo not given),5.96 µM (active)
10,COc1c(C)c2c(c(O)c1C/C=C(\C)CCC(=O)O)C(=O)OC2,0.0717 µM (active)
11,c1ccc(CSCc2ccccc2)cc1,inactive
12,Cc1cc(N)c(S(=O)(=O)O)cc1Cl,inactive
13,CC(=O)S[C@@H]1CC2=CC(=O)CC[C@]2(C)[C@H]2CC[C@@]3(C)[C@@H](CC[C@@]34CCC(=O)O4)[C@H]12,17.2 µM (active)
14,NNC(=O)c1cccc(C(=O)NN)c1,inactive
15,Nc1c2ccccc2nc2ccccc12,3.35 µM (active) and 1.91 µM (active)
16,CC(=O)SC[C@@H](Cc1ccccc1)C(=O)NCC(=O)OCc1ccccc1,inactive
17,O=C(O)c1ccc(Cl)c(Cl)c1,inactive
18,CN(C)c1ccc(C2(c3ccc(N(C)C)cc3)OC(=O)c3cc(N(C)C)ccc32)cc1,60.9 µM (active)
19,COC(=O)C1=C(C)NC(C)=C(C(=O)OCC(C)C)C1c1ccccc1[N+](=O)[O-] (stereo not given),26.6 µM (active)
20,CCN1/C(=C/C=C/c2sc3ccccc3[n+]2CC)Sc2ccccc21,15 µM (active)
